High-throughput results deposited in PubChem by NMMLSC.
Compounds with a hit are over-represented: about 1.1% of the library has one in this group of screens.
AGP1 TOR yeast: modulators of AGP1-GFP expression in yeast TOR pathway, primary screen, cell-based, multiplex flow cytometry, S. cerevisiae, MLPCN library. 3 h; GFP as percent of DMSO wells. GFP response vs DMSO, % at 10 µM. 0.02% of 320,000 active. AID 2066, 2009;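 active = GFP response relative to DMSO above a set limit, near screen average plus 3 SD, cut at about 150% in these data; inconclusive = fewer than 70 cells counted for the yeast strain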;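 also: median GFP channel fluorescence of the gated AGP1 strain per well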
VLA-4 inh: inhibition in human VLA-4 binding assay, primary screen, VLA-4 allosteric modulator project, MLPCN library, flow cytometry, VLA-4 expressing cells. Integrin alpha-4 (Homo sapiens), P13612. ligand binding flow cytometry. inhibition, % (about 7 µM as worked out from the volumes in the protocol). 0.2% of 330,000 active; in the data active = inhibition above about 50%
LAP4-GFP MLPCN: modulators of LAP4-GFP expression in yeast, primary screen, S. cerevisiae, multiplex flow cytometry, MLPCN library; GFP response vs DMSO, % at 10 µM; AID 2023, 2009; 3 h; median GFP as percent of DMSO wells; 0.34% of 320,000 active;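 active = GFP response vs DMSO above a set limit, about the screen mean plus 3 SD, cut at about 150% in these data; inconclusive = under 70 cell events counted for the yeast strain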
MEP2-GFP yeast: modulators of MEP2-GFP levels in yeast, primary screen, S. cerevisiae, multiplex flow cytometry, MLPCN library. S. cerevisiae MEP2-GFP strain, 3 h; 100% = DMSO control level. GFP response vs DMSO, % at 10 µM. 0.51% of 330,000 active. AID 2016, 2009;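 active = GFP response versus DMSO above a set limit, roughly screen mean plus 3 SD, cut at about 180% in these data; inconclusive = fewer than 70 cells counted for a yeast strain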;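 also: median GFP fluorescence of the barcode-gated MEP2-GFP cells per well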
RPL19A TOR yeast: RPL19A-GFP expression modulators in yeast, primary screen, cell-based, S. cerevisiae, multiplex flow cytometry, MLPCN; percent response vs DMSO, % at 10 µM; 0.3% of 330,000 active; AID 2025, 2009; S. cerevisiae RPL19A-GFP strain, 3 h; active compounds read low;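 active = percent response vs DMSO below 50%; inconclusive = fewer than 70 events counted for the yeast strain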;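 also: median channel GFP fluorescence of the barcoded RPL19A-GFP strain; lower means less RPL19A-GFP as with rapamycin TOR inhibition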
CIT2 TOR yeast: modulators of CIT2-GFP expression in yeast, primary screen, S. cerevisiae, GFP fusion, multiplex flow cytometry, MLPCN library. 0.065% of 320,000 active. GFP response vs DMSO, % at 10 µM. S. cerevisiae CIT2-GFP strain, 3 h; 100 means same as DMSO wells;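 active = GFP response relative to DMSO above a set limit, near the screen mean plus 3 SD, cut at about 150% in these data; inconclusive = Fewer than 70 cells measured for a yeast strain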;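 also: ratio of well median GFP fluorescence to mean of DMSO wells on the plate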
Each line names hits and unclear results; the compound was inactive in the other large screens; [ ] = dose if it differs, or a comment.

CC(=O)C1C(=O)CC(C)(O)C(C(C)=O)C1c1ccc(N(C)C)cc1 (centres undefined)	none
COC(=O)C(Cc1ccc(O)cc1)NC(=O)CCc1ccco1 (centres undefined)	AGP1 TOR yeast inconclusive, LAP4-GFP MLPCN inconclusive, MEP2-GFP yeast inconclusive, RPL19A TOR yeast 18[may fluoresce violet], CIT2 TOR yeast inconclusive
O=S(=O)(NCC(c1cccnc1)N1CCc2ccccc2C1)c1ccccc1 (centres undefined)	none
CN(C(=O)COC(=O)C1CCN(S(=O)(=O)c2ccc3c(c2)OCCO3)CC1)C1CCCCC1	none
COc1ccccc1Oc1coc2c(CN3CCN(C)CC3)c(O)ccc2c1=O	AGP1 TOR yeast inconclusive, MEP2-GFP yeast 225[may fluoresce violet], CIT2 TOR yeast inconclusive
COc1cc(S(=O)(=O)N2CCOCC2)ccc1NC(=O)c1cc2c(s1)CCC2	MEP2-GFP yeast 233[may fluoresce violet], RPL19A TOR yeast 39[may fluoresce violet], CIT2 TOR yeast inconclusive
C=CCNC(=S)Nc1ccccc1-c1nnc2n1CCCCC2	none
CC(C)C(=O)Nc1nc(-c2ccc3c(c2)CCN3C(=O)C2CC2)cs1	AGP1 TOR yeast inconclusive, LAP4-GFP MLPCN inconclusive, MEP2-GFP yeast inconclusive, RPL19A TOR yeast 22[may fluoresce violet], CIT2 TOR yeast inconclusive
O=C(COc1cc(F)ccc1[N+](=O)[O-])NCCN1C(=O)CSC1=O	none
O=C(Nc1nc(-c2ccccn2)cs1)c1ccc(-c2ccccc2F)o1	LAP4-GFP MLPCN 170[may fluoresce violet], CIT2 TOR yeast inconclusive
Cc1c(Br)c(O)c(Br)c2sc(=O)oc12	LAP4-GFP MLPCN 177.1, RPL19A TOR yeast 47.9
CC1(C)N=C(N)N=C(N)N1c1ccc(Oc2ccc(Cl)cc2)c(Cl)c1	none
C/C(Cl)=C/CN1C(=O)C2C3C=CC(C3)C2C1=O (centres undefined)	AGP1 TOR yeast inconclusive, MEP2-GFP yeast 247[may fluoresce violet], RPL19A TOR yeast 25[may fluoresce violet], CIT2 TOR yeast inconclusive
CC(C)Cn1c(=O)c(C(=O)NCc2ccc3c(c2)OCO3)c(O)c2ccccc21	AGP1 TOR yeast inconclusive, LAP4-GFP MLPCN inconclusive, MEP2-GFP yeast inconclusive, RPL19A TOR yeast 29[may fluoresce violet], CIT2 TOR yeast inconclusive
Cc1ccc(C(=O)O)cc1S(=O)(=O)N1CCSCC1	AGP1 TOR yeast inconclusive, MEP2-GFP yeast 306[may fluoresce violet], RPL19A TOR yeast 43[may fluoresce violet], CIT2 TOR yeast inconclusive
CCc1cc(=O)oc2c(C)c(OCC(=O)N3CCCc4ccccc43)ccc12	AGP1 TOR yeast inconclusive, MEP2-GFP yeast 248[may fluoresce violet], RPL19A TOR yeast 38[may fluoresce violet], CIT2 TOR yeast inconclusive
Cc1nc2ncnn2c(C)c1CCC(=O)NCCc1ccccc1	none
CCCCOc1cccc(/C=C(\C#N)C(=O)NC2CC2)c1	LAP4-GFP MLPCN 175
Cc1cc(-c2ccccc2)nc2cc(C(=O)OC(C)C)nn12	none
Cc1cc(C(=O)Nc2ccc3c(c2)OCCO3)ccc1[N+](=O)[O-]	none
CCOC(=O)C1=C(O)c2ccccc2C(=O)/C1=C\c1ccc(CC)cc1	none
Cc1ccc(S(=O)(=O)N2CCCN(C(=O)c3cc4ccccc4[nH]3)CC2)cc1	none
Cc1ccc(S(=O)(=O)N2CCOCC2)cc1C(=O)NC1=NCCS1	none
O=C(c1ccc(-n2cncn2)c([N+](=O)[O-])c1)N1CCN(S(=O)(=O)c2ccc(Cl)cc2)CC1	none
NS(=O)(=O)c1cccc(NC(=O)COC(=O)CCc2ccccc2)c1	none
CSc1cccc(NC(=O)CN(C)S(=O)(=O)c2cnc[nH]2)c1	none
COC(=O)c1ccc(OC(=O)CS(=O)c2ccccc2[N+](=O)[O-])cc1 (centres undefined)	LAP4-GFP MLPCN 220[may fluoresce violet], MEP2-GFP yeast 191[may fluoresce violet], CIT2 TOR yeast inconclusive
C#CCOCCOCCOCCNc1nc(N2CCN(C(=O)CCCCCCCCCCNC(=O)[C@H](CO)n3cc(CCCCCN)nn3)CC2)nc(N2CCN(C(=O)CCCCCCCCCCNC(=O)[C@H](CCCN=C(N)N)n3cc(C[C@@H](C)CC)nn3)CC2)n1	LAP4-GFP MLPCN 162.0
Cc1cc(NC(=O)C2CC(=O)N(c3ccccc3Cl)C2)no1 (centres undefined)	none
CCCc1cc(=O)[nH]c(SCC(=O)N2c3ccccc3NC(=O)C2(C)C)n1	none
O=C(C1CC1)N1CCc2cc(S(=O)(=O)NCC3COc4ccccc4O3)ccc21 (centres undefined)	AGP1 TOR yeast inconclusive, MEP2-GFP yeast 303[may fluoresce violet], RPL19A TOR yeast 23[may fluoresce violet], CIT2 TOR yeast inconclusive
CCOC(=O)C1=C(Cc2ccc(C)cc2)C(=O)c2ccccc2C1=O	LAP4-GFP MLPCN 168 (no result: VLA-4 inh)
COC(=O)c1cccc(-n2c(CCC(=O)O)ccc2-c2cccs2)c1	LAP4-GFP MLPCN 157
Cc1cccn2c(=O)c3cc(C(=O)NCCC4=CCCCC4)n(C)c3nc12	AGP1 TOR yeast inconclusive, RPL19A TOR yeast 30[may fluoresce violet], CIT2 TOR yeast inconclusive
CC(C)N(Cc1cc2ccccc2[nH]c1=O)C(=O)c1cccc([N+](=O)[O-])c1	AGP1 TOR yeast inconclusive, MEP2-GFP yeast 319[may fluoresce violet], RPL19A TOR yeast 44[may fluoresce violet], CIT2 TOR yeast inconclusive
